Results on 40 molecules are retold here after PubChem BioAssay (NCI).

Structures are written as SMILES. Compounds without any hit were thinned out: in the full panel of roughly 79,000, 15% have a hit. Values without a mark were called inactive. Active and inactive are the calls of the source. Cut-off read from the data, not from the text of the source: active = growth inhibition above about 70%; inactive = the rest.

A short description of the first assay: NCI Yeast Anticancer Drug Screen. Data for the bub3 strain (AID 167). To be noted: S. cerevisiae bub3 mutant strain, at 50.0 µM, active compounds read high. The essentials: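 Growth of a checkpoint-deficient yeast mutant is measured after compound exposure. Values represent inhibition relative to vehicle.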
As to `CC(=O)CCCCCCCCCCCCCC(C)=O`, the growth inhibition is 6.25%.

On to `CC(C)CCC(=O)C(C)C`, for which the growth inhibition was 10.8%.

As to `CCC(=O)OCCCCCCOC(=O)CC`, the growth inhibition was 19.9%.

Regarding `CCC(=O)Cc1ccc(OC)c(OC)c1`, the growth inhibition is 9.35%.

In the case of `NC(=O)NC(=O)NCc1ccccc1`, the growth inhibition is 6.6%.

With `CC(O)CN1CNC(=S)NC1` (stereo not given), the growth inhibition is -16.2%.

On to `COC(=O)C1(C2(C(=O)OC)NC(C)=C(c3ccccc3)C(=O)O2)NC(C)=C(c2ccccc2)C(=O)O1` (stereo not given), for which the growth inhibition was -5.15%.

On to `c1ccc2c3c(ccc2c1)OCCOCCOc1ccc2ccccc2c1-3`, for which the growth inhibition was 91.9% (active).

With `CN(c1ncc(Cc2cnc(N(C)C3CCN(Cc4ccccc4)CC3)nc2)cn1)C1CCN(Cc2ccccc2)CC1`, the growth inhibition is -2.95%.

In the case of `O=c1[nH]c(Nc2ccc(F)c(Cl)c2)nc2nc[nH]c12`, the growth inhibition is 2.55%.

Regarding `Cc1cc(O)cc(C)c1Cl`, the growth inhibition is 12.9%.

As to `O=C(O)C(Cc1c[nH]c2ccccc12)N1C(=O)c2ccccc2C1=O` (stereo not given), the growth inhibition was -2.5%.

Consider `Cn1c(O)c(C=Nc2ccccc2Cl)c(=O)n(C)c1=O`, for which the growth inhibition is 0.55%.

In the case of `Cc1cccc(-c2nc(N)nc(N)n2)c1`, the growth inhibition was 7%.

As for `CCCCN(CCCC)CC(CC)N(CCCC)CCCC` (stereo not given), the growth inhibition is 10.8%.

As to `CCOC(=O)CCCN1CCC=C(C#N)C1`, the growth inhibition was 13%.

`CC1=CN(c2ccccc2)S2=C1c1sc3c(c1N2c1ccc(Br)cc1)CCCC3` (stereo not given): the growth inhibition is 3.15%.

`CC(=O)c1ccc(O)c(CN(C2CCCCC2)C2CCCCC2)c1O`: the growth inhibition is -18%.

Take `O=C(CC(=O)Nc1ccccc1)NNC(Sc1ccccc1)c1cc(N=Nc2ccc(Br)cc2)ccc1O` (stereo not given): the growth inhibition is -2.9%.

On to `CCCC#CCN(C(C)C)C(C)C`, for which the growth inhibition was -5.25%.

`O=C(NNC(=O)c1ccc2ccccc2n1)c1ccc2ccccc2n1`: the growth inhibition is 0.2%.

For `O=C(O)c1ccc(-n2cnc3c(=O)[nH]cnc32)cc1`, the growth inhibition was -4.9%.

As to `O=C(COc1ccccc1[N+](=O)[O-])Nc1cccnc1`, the growth inhibition was -3.25%.

On to `Cc1cc(C)c2c(c1)Nc1ccccc1P2c1ccccc1` (stereo not given), for which the growth inhibition is 44.6%.

Consider `COc1ccc(NC(=O)Nc2ccc(SC)cc2)c(Cl)c1`, for which the growth inhibition was 19.5%.

In the case of `Cc1ccc(S(=O)(=O)C(Sc2ccccc2)=S=NC(C)(C)C)cc1`, the growth inhibition is 81.8% (active).

`CCC(CO)(CO)CBr`: the growth inhibition is -4.9%.

Take `O=S(=O)(Oc1ccc(Cl)cc1)c1cccc(S(=O)(=O)Oc2ccc(Cl)cc2)c1`: the growth inhibition is 5.5%.

`CCCCC(=O)CCCCCCCCC(=O)CCCC`: the growth inhibition was -4%.

For the molecule `O=C(O)CNCc1ccc(F)cc1`, the growth inhibition is 13.2%.

In the case of `Cc1ccc(S(=O)(=O)OC2C(CI)OCOC(CI)C2OS(=O)(=O)c2ccc(C)cc2)cc1` (stereo not given), the growth inhibition was -21.6%.

Regarding `N#C/C(=C\c1c2ccccc2c(Cl)c2ccccc12)C(N)=S`, the growth inhibition was 15.4%.

With `COC(=O)C1(CC(=O)c2ccncc2)NC(=S)NC(=O)C1C#N` (stereo not given), the growth inhibition is -22.8%.

With `Cc1cccc(Cl)c1OCC(=O)Nc1ccccc1`, the growth inhibition was 58.6%.

In the case of `CN(C)c1nc(OC2C(C3COC(C)(C)O3)OC3OC(C)(C)OC32)nc(N(C)C)n1` (stereo not given), the growth inhibition was -4.35%.

Regarding `O=C(CCCCCCC(=O)C[N+]12CCC(CC1)C(O)C2)C[N+]12CCC(CC1)C(O)C2` (stereo not given), the growth inhibition is 3.6%.

On to `O=c1c2ccccc2c(=O)c2c1ccc1[nH]c3ccccc3sc12`, for which the growth inhibition is 6.2%.

With `Cc1ccc(S(=O)(=O)NC(=O)NC23CC4CC(CC(F)(C4)C2)C3)cc1`, the growth inhibition was 13.8%.

For the molecule `Cc1[nH]c(=O)nc(CC(O)(c2ccccc2)c2ccccc2)c1-c1ccccc1`, the growth inhibition was -6.05%.

Consider `CC(C)C(Nc1ncnc2nc[nH]c12)C(=O)O` (stereo not given), for which the growth inhibition was -23.2%.

A further assay in a line: NCI Yeast Anticancer Drug Screen. Data for the mlh1 rad18 strain (AID 175). To be noted: S. cerevisiae mlh1 rad18 strain growth inhibition; at 50.0 µM; active compounds read high. The method in brief: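 A repair-deficient yeast strain is exposed to test compound, and growth is scored relative to vehicle-treated controls.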
As to `CC(=O)CCCCCCCCCCCCCC(C)=O`, the growth inhibition is -6%.

As for `CC(C)CCC(=O)C(C)C`, the growth inhibition is 15.2%.

Consider `CCC(=O)OCCCCCCOC(=O)CC`, for which the growth inhibition is -5.9%.

`CCC(=O)Cc1ccc(OC)c(OC)c1`: the growth inhibition was 2.5%.

As for `NC(=O)NC(=O)NCc1ccccc1`, the growth inhibition is -4.9%.

As to `CC(O)CN1CNC(=S)NC1` (stereo not given), the growth inhibition is -7.25%.

Regarding `COC(=O)C1(C2(C(=O)OC)NC(C)=C(c3ccccc3)C(=O)O2)NC(C)=C(c2ccccc2)C(=O)O1` (stereo not given), the growth inhibition was 15%.

As to `c1ccc2c3c(ccc2c1)OCCOCCOc1ccc2ccccc2c1-3`, the growth inhibition was 86% (active).

In the case of `CN(c1ncc(Cc2cnc(N(C)C3CCN(Cc4ccccc4)CC3)nc2)cn1)C1CCN(Cc2ccccc2)CC1`, the growth inhibition is -21.8%.

On to `O=c1[nH]c(Nc2ccc(F)c(Cl)c2)nc2nc[nH]c12`, for which the growth inhibition was -23.7%.

As for `Cc1cc(O)cc(C)c1Cl`, the growth inhibition was 11.2%.

With `O=C(O)C(Cc1c[nH]c2ccccc12)N1C(=O)c2ccccc2C1=O` (stereo not given), the growth inhibition is 28.6%.

On to `Cn1c(O)c(C=Nc2ccccc2Cl)c(=O)n(C)c1=O`, for which the growth inhibition was -28.4%.

With `Cc1cccc(-c2nc(N)nc(N)n2)c1`, the growth inhibition is 22.4%.

`CCCCN(CCCC)CC(CC)N(CCCC)CCCC` (stereo not given): the growth inhibition was 7.35%.

As to `CCOC(=O)CCCN1CCC=C(C#N)C1`, the growth inhibition was 7.85%.

Take `CC1=CN(c2ccccc2)S2=C1c1sc3c(c1N2c1ccc(Br)cc1)CCCC3` (stereo not given): the growth inhibition is -52.2%.

`CC(=O)c1ccc(O)c(CN(C2CCCCC2)C2CCCCC2)c1O`: the growth inhibition is 4.5%.

On to `O=C(CC(=O)Nc1ccccc1)NNC(Sc1ccccc1)c1cc(N=Nc2ccc(Br)cc2)ccc1O` (stereo not given), for which the growth inhibition is -4.7%.

Regarding `CCCC#CCN(C(C)C)C(C)C`, the growth inhibition is -7.85%.

Take `O=C(NNC(=O)c1ccc2ccccc2n1)c1ccc2ccccc2n1`: the growth inhibition is 16.6%.

Regarding `O=C(O)c1ccc(-n2cnc3c(=O)[nH]cnc32)cc1`, the growth inhibition is -7.85%.

Take `O=C(COc1ccccc1[N+](=O)[O-])Nc1cccnc1`: the growth inhibition is 8.25%.

For the molecule `Cc1cc(C)c2c(c1)Nc1ccccc1P2c1ccccc1` (stereo not given), the growth inhibition was 53.6%.

Regarding `COc1ccc(NC(=O)Nc2ccc(SC)cc2)c(Cl)c1`, the growth inhibition is 20.9%.

Consider `Cc1ccc(S(=O)(=O)C(Sc2ccccc2)=S=NC(C)(C)C)cc1`, for which the growth inhibition was 91.8% (active).

On to `CCC(CO)(CO)CBr`, for which the growth inhibition is 9.55%.

For the molecule `O=S(=O)(Oc1ccc(Cl)cc1)c1cccc(S(=O)(=O)Oc2ccc(Cl)cc2)c1`, the growth inhibition was 1.8%.

For `CCCCC(=O)CCCCCCCCC(=O)CCCC`, the growth inhibition is -19.8%.

In the case of `O=C(O)CNCc1ccc(F)cc1`, the growth inhibition is -5.9%.

As for `Cc1ccc(S(=O)(=O)OC2C(CI)OCOC(CI)C2OS(=O)(=O)c2ccc(C)cc2)cc1` (stereo not given), the growth inhibition was -14.8%.

For the molecule `N#C/C(=C\c1c2ccccc2c(Cl)c2ccccc12)C(N)=S`, the growth inhibition is 24.4%.

For `COC(=O)C1(CC(=O)c2ccncc2)NC(=S)NC(=O)C1C#N` (stereo not given), the growth inhibition was -5.75%.

For the molecule `Cc1cccc(Cl)c1OCC(=O)Nc1ccccc1`, the growth inhibition is -3.65%.

Regarding `CN(C)c1nc(OC2C(C3COC(C)(C)O3)OC3OC(C)(C)OC32)nc(N(C)C)n1` (stereo not given), the growth inhibition is 2.15%.

As for `O=C(CCCCCCC(=O)C[N+]12CCC(CC1)C(O)C2)C[N+]12CCC(CC1)C(O)C2` (stereo not given), the growth inhibition is 15.6%.

On to `O=c1c2ccccc2c(=O)c2c1ccc1[nH]c3ccccc3sc12`, for which the growth inhibition was -6.6%.

Take `Cc1ccc(S(=O)(=O)NC(=O)NC23CC4CC(CC(F)(C4)C2)C3)cc1`: the growth inhibition is 2.1%.

On to `Cc1[nH]c(=O)nc(CC(O)(c2ccccc2)c2ccccc2)c1-c1ccccc1`, for which the growth inhibition was -26.1%.

`CC(C)C(Nc1ncnc2nc[nH]c12)C(=O)O` (stereo not given): the growth inhibition is -16.9%.
